# Bioassay records deposited in PubChem BioAssay by several laboratories.
# Rpn11 block: Rpn11 (PSMD14) deubiquitinase inhibitors, primary screen, biochemical, fluorescence polarization, uHTS; 26S proteasome non-ATPase regulatory subunit 14 (Homo sapiens), O00487; human 26S proteasome, Ub4-pepOG fluorescence polarization; 20S core pre-blocked with epoxomicin; inhibition, % at 20 µM; actives 0.59% (n = 360,000);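 active means inhibition at 20 µM, scaled to each plate's controls, above about 33%, limit read from the data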
# Target sequence (O00487 whole entry, looked up): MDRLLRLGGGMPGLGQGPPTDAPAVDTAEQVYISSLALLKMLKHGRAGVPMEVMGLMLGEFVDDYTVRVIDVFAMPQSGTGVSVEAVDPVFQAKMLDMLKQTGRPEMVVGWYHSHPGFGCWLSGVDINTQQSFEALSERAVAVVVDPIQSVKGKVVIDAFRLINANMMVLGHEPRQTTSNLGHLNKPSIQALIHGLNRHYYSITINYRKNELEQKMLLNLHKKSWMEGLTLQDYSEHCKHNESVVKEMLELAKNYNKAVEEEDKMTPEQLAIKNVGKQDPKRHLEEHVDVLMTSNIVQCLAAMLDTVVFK
# IDE inh: human IDE inhibitors in live cells, primary screen, fluorescence polarization, HEK cells, FAbetaB substrate. actives 0.41% (n = 320,000). FAbetaB cleavage. Insulin-degrading enzyme (Homo sapiens), P14735. inhibition, % at 5.59 µM;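 active means percent inhibition above the average of all tested compounds plus 3 SD, set per screening campaign, cut at about 16% in these data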;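 further: IDE supplied by intact live HEK cells; FP after avidin binding of uncleaved biotin substrate so inhibition keeps polarization high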
# TPT1 inhibitor: Candida albicans TPT1 enzyme inhibitors, primary screen, biochemical, fluorescence polarization | recombinant caTPT1, FP RNA substrate dephosphorylation | inhibition, % at 5 µM | tRNA 2'-phosphotransferase TPT1 (Candida albicans SC5314) | actives 0.81% (n = 300,000);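 active means inhibition above the mean of all tested compounds plus 3 SD, set per screening campaign, cut at about 24% in these data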
# Rin1-Abl PPI inh: inhibitors of Rin1-Abl protein binding, primary screen, biochemical, TR-FRET; actives 0.4% (n = 360,000); inhibition, % at 7.35 µM; in the data active means inhibition above about 5%, passing the limit was not always enough
# Calb FLC: C. albicans growth inhibition with fluconazole, primary screen, CaCi-2 strain, Alamar Blue fluorescence; growth inhibition, % (no concentration beside the values); C. albicans CaCi-2 (fluconazole-resistant clinical isolate) + fluconazole, 48 h; actives 0.57% (n = 300,000);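 active means growth inhibition above about 58% in most replicates, limit read from the data, passing the limit was not always enough; inconclusive means exactly half the replicates above a set limit; inactive means most replicates below a set limit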;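 further: all wells also contain fluconazole at 8 µg/ml as a sub-toxic cotreatment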
# IDE act: human IDE activators in live cells, primary screen, fluorescence polarization, HEK cells, FAbeta-B substrate; FAbeta-B cleavage; 0% vehicle, 100% cell-free pure enzyme wells; activation, % at 5.96 µM; actives 0.073% (n = 340,000); AID 493087, 2011;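 active means activation above the mean of all tested compounds plus 3 SD, set per screening campaign, cut at about 17% in these data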
# Hits are given with their value; . = inactive; ? = inconclusive; / = not tested or not shown. The list is not random: actives were taken first. Their share in the collection is about 2.3%.
SMILES,Rpn11 block,IDE inh,TPT1 inhibitor,Rin1-Abl PPI inh,Calb FLC,IDE act
O=C(O)c1nn(Cc2ncc(-c3cccc(Cl)c3)o2)c(=O)c2ccccc12,.,.,.,.,.,.
COc1ccc(C(=O)N/N=C/c2cc3ccccc3[nH]c2=O)cc1,.,.,.,.,.,29.7
CCCC(=O)NC(c1ccc(OC)c(OC)c1)c1cc(Cl)c2cccnc2c1O (configuration not stated),.,.,.,.,.,.
COc1ccc(CCNC(=O)c2cccn2C)cc1,.,.,.,.,.,.
COc1ccc(C(=O)NC(=S)NNC(=O)c2ccc(C)cc2)cc1,.,.,.,.,107,.
CC(=O)c1ccc(NC(=O)c2cccc(N3C(=O)c4ccccc4C3=O)c2)cc1,58.8,.,.,.,.,.
O=C(CSCC(=O)Nc1ccccc1)N/N=C/c1c(O)ccc2ccccc12,.,.,.,.,113.3,.
COc1ccc(/C=C\C(=O)O[C@@H]2C(O)C(O[C@@H]3OC(C)[C@H](O[C@@H]4OCC(O[C@H]5O[C@H](CO)[C@@H](O)C(O)C5O)C(O)C4O)C(O)C3O)[C@H](OC(=O)[C@]34CCC(C)(C)C[C@@H]3C3=CCC5[C@@]6(C)CC(O)C(O[C@@H]7OC(CO)C(O)[C@H](O)[C@H]7O)[C@@](C)(C(=O)O)C6CC[C@@]5(C)[C@]3(CO)CC4)O[C@H]2C)cc1 (some centres not stated),.,.,/,.,/,.
Cc1cccc2c1NC(=O)C21OCC(CO)([N+](=O)[O-])CO1 (configuration not stated),.,.,.,.,.,.
Cc1c(OCC(=O)NCC(O)c2ccccc2)ccc2c(-c3ccccc3)cc(=O)oc12 (configuration not stated),.,.,.,.,80.5,.
Cc1cccc(-c2ccc3[nH]c4c(c3c2)CCN2C[C@@H]([C@H](C)OC(=O)Nc3ccccc3C)[C@@H](N(C)C(=O)Nc3ccccc3C)C[C@@H]42)c1,.,/,/,.,/,/
CCCCCCCNC(=O)C1(CC2CC(c3cccc(Br)c3)=NO2)CCNCC1 (configuration not stated),.,.,.,.,.,19.0
CCN(CC)CCCN(Cc1cc2cc3c(cc2[nH]c1=O)OCO3)C(=S)Nc1ccccc1OC,.,.,.,.,.,.
CC(=O)Oc1ccc2c(c1)Oc1cc(OC(C)=O)ccc1C21OC(=O)c2ccccc21,.,.,.,.,/,42
COC(CN(C)C(=O)c1ccc2c(c1)NC(=O)c1ccccc1S2)OC,.,/,/,.,120,.
CN1CCN(Cc2cc(COCc3ccccc3)c3cccnc3c2O)CC1,.,.,.,.,109,.
COc1ccc(C(=O)NC(=S)NNC(=O)c2ccc3ccccc3n2)cc1,.,.,.,.,108,.
O=C1c2ccccc2C(=O)N1C1C=CC=CC=C1,.,/,/,.,/,/
CC(=O)Nc1cccc(-c2csc(Nc3ncccn3)n2)c1,/,/,/,/,.,/
O=c1c2ccc(Cl)cc2nc(-c2cccc(C(F)(F)F)c2)n1O,.,.,.,.,78.9,.
Cc1ccc(C(=O)NC(=S)NNC(=O)CC#N)cc1,.,.,.,.,109.2,.
CC(=O)Nc1cccc(-c2csc(Nc3ccc(C)cn3)n2)c1,.,.,.,.,90.7,.
CCN(CC)c1ccc(N=Cc2ccc([N+](=O)[O-])o2)cc1,.,.,.,.,90.7,.
Cn1cc(C(c2ccccn2)c2cn(C)c3ccccc23)c2ccccc21,.,.,.,.,94.3,.
COc1ccc(NC(=O)CN(c2ccc(OC)c(Cl)c2)S(=O)(=O)c2ccccc2)cc1,.,.,.,.,.,.
SMILES,Rpn11 block,IDE inh,TPT1 inhibitor,Rin1-Abl PPI inh,Calb FLC,IDE act
CN1/C(=C/C(=O)c2cccs2)Sc2ccccc21,.,.,.,.,83.7,.
CN1CCN(Cc2ccc(OCc3ccccc3)cc2)CC1,.,.,.,.,.,.
O=C1c2cccc3cccc(c23)C(=O)N1/N=C/c1ccc(O)cc1O,.,.,.,.,.,.
CNC(=O)c1nnsc1S(=O)c1ccc(Cl)cc1 (configuration not stated),.,/,/,.,105,.
CCOc1cc(/C=C(\C#N)C(=O)NCC2CCCO2)ccc1OCC(N)=O (configuration not stated),.,.,.,.,105.1,.
COc1ccc(-n2cc(-c3ccc(C)cc3)[n+]3c2SCC3)cc1,.,.,.,.,107.0,.
CC1(NC(=O)c2ccccc2)CCN(CCCc2ccccc2)C1=O (configuration not stated),.,.,/,.,/,.
Cc1ccc(Cl)cc1NS(=O)(=O)c1ccc2oc(=O)ccc2c1,.,.,.,.,.,.
CCOC(=O)C1(C)CCCN1C(=O)c1ccccc1F (configuration not stated),.,/,/,.,/,/
O=[N+]([O-])c1ccc(O)c(Nc2ncnc3ccc(Br)cc23)c1,.,.,.,.,85.1,.
Cc1cc(C(C#N)c2cccc(Cl)c2)n2ncnc2n1 (configuration not stated),.,.,.,.,96,.
O=S(=O)(Nc1nc(-c2ccccc2)cs1)c1cc(Cl)ccc1Cl,.,.,.,.,96,.
Nc1cc2c(cc1Cl)N(Cc1ccccc1)C(=O)CO2,.,.,/,.,/,.
CC1(C(=O)NC2CCCC2)CCC(=O)N1CCc1c[nH]c2ccccc12 (configuration not stated),.,/,/,.,/,/
CC(C)(C)c1ccc(C(=O)CC(=O)c2cc(Cl)ccc2O)cc1,.,.,.,.,106.3,.
COC(=O)c1cc(C)sc1NC(=O)c1cccnc1,.,.,.,.,110.0,.
O=C(Nc1nccs1)c1ccc(-c2ccc(F)c(Cl)c2)o1,.,.,.,.,.,.
CC1CC(=O)c2c(cc3c(-c4c(O)cc(O)c5c(O)c6c(cc45)OC(C)CC6=O)c(O)cc(O)c3c2O)O1 (configuration not stated),.,.,.,.,.,25
CCOc1ccc(-n2c(-c3ccc(Br)cc3)c[n+]3c2CCCCC3)cc1,.,.,.,.,103,.
O=C(Nc1c(-c2ccccc2)nc2ccccn12)c1ccccc1F,.,.,.,.,/,.
COc1ccc(NC(=O)c2ccc(S(=O)(=O)N(C)C)cc2)cc1,.,.,.,.,.,.
CC1(C)CN(c2ccc(Br)cc2)C(=O)[C@H]1CC(=O)Nc1ccccc1,.,/,/,.,/,/
CCc1cc(Cn2nc(-c3ccccc3)cc2C(=O)NCc2cccs2)on1,.,.,.,.,/,.
COCCNC(=S)N1CCC(NC(=O)Nc2ccc(C)cc2)CC1,.,.,.,.,.,.
Cc1cc(C)c(-c2cc(NC(=O)COC(=O)c3ccc(C#N)cc3)n(-c3ccccc3)n2)cc1C,.,.,.,.,76.6,.
CCN(C(=O)c1ccc(N2CC3CC(C2)c2cccc(=O)n2C3)c(NC(=O)c2ccncc2)c1)c1cccc(C)c1 (configuration not stated),.,.,.,.,.,.
N#Cc1ccc(-c2nc3cc(Cl)ccc3c(=O)n2O)cc1,.,.,.,.,100.9,.
